Sampled rows, rich in hits. Any-hit rate of the full collection: about 3.8%.
HSF1 activator – increases HSF-1 driven luciferase reporter signal; 300,000 tested, 1.7% active; activation, % at 9 µM; NIH3T3-HGL HSF-1 luciferase reporter, MG132, 8 h; 100% = twice DMSO control signal; AID 504408;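 active = mean replicate activation of at least 50% with a set share of replicates each reaching 50%; inconclusive = only one of those two conditions met; inactive = mean below 50% and too few replicates reaching it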;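 note: 0% = median of the neutral control wells and 100% = twice that signal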
pCIP destab – p/CIP protein destabilization | Q05BA5 | F442A p/CIP-EGFP cells, EGFP fluorescence, 16 h | decrease of EGFP signal, % at 10 µM | 290,000 tested, 0.01% active;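 active = EGFP signal decrease of at least 30% at 10 µM or well 3 SD below plate mean, unless failing retest; inactive = the rest, including hits failing retest or dose response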
Target sequence (Q05BA5 1-1403): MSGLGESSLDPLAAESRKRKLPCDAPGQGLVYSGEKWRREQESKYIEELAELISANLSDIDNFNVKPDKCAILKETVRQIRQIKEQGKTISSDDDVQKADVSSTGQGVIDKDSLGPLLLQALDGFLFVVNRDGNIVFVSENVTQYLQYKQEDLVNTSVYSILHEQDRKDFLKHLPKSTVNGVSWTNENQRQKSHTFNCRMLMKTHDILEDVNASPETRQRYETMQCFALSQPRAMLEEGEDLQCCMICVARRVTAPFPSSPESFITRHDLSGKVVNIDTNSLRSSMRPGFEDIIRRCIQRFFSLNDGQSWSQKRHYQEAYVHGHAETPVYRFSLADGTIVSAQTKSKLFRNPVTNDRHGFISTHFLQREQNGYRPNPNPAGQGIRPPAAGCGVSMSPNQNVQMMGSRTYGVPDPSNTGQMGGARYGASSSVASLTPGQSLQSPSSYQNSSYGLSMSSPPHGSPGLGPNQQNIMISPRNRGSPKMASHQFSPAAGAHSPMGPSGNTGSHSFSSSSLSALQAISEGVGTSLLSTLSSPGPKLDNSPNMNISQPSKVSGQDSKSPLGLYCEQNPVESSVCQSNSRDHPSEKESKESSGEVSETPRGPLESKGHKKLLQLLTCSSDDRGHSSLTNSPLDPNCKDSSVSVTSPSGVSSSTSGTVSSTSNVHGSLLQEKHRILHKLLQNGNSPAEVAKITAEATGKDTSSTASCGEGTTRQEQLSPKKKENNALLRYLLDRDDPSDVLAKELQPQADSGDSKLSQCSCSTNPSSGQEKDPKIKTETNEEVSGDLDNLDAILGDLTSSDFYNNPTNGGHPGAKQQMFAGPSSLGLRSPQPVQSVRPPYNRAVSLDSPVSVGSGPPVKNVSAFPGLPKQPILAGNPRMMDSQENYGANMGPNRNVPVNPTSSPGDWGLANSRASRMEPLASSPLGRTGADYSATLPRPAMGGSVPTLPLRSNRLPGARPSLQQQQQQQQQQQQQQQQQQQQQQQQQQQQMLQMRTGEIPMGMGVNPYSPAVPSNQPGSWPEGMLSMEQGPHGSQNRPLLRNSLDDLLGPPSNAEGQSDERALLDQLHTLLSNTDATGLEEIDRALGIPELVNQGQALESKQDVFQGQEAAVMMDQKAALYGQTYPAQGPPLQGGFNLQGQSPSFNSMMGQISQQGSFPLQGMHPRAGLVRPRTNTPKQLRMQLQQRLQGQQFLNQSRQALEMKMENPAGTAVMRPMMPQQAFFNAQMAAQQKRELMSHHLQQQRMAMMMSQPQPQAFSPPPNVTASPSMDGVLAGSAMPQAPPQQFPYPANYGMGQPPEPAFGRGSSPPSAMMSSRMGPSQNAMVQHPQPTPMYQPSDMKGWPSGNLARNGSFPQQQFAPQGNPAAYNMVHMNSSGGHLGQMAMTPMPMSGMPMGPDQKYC
NALP1 yeast inh – inhibitors of NALP1 inflammasome in yeast | S. cerevisiae NALP1/ASC/caspase-1 growth, X-gal OD620, 72 h | inhibition, % at 10 µM | 280,000 tested, 0.61% active | AID 2071; in the data active = inhibition mostly above about 24%, no sharp cut-off; inactive = mostly below about 32%
Hsp70 activator – transcriptional activators of Hsp70 | HeLa Hsp70 promoter luciferase reporter, luminescence; scaled: vehicle 0, proteasome-inhibitor control 100% | activation, % at 10 µM | 200,000 tested, 0.04% active | AID 1203;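 active = activation above the mean across all tested compounds plus 3 SD, cutoff set per campaign, cut at about 5.5% in these data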;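 note: 100% = MG132 at 30 µM as the positive control and 0% = DMSO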
HSF1 inhib – HSF1 inhibition. NIH3T3-HGL HSE-luciferase, MG132-induced, luminescence 8 h; hits give low values. activity change, negative = inhibition, % at 7.5 µM (by protocol). 300,000 tested, 0.77% active. AID 2098;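 active = more than half of replicate wells show activity change below -50%, luminescence cut by over half; inconclusive = some wells, but at most half, below -50%; inactive = no replicate well below -50%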;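 note: luciferase reports HSF-1 transcriptional activity via heat shock element; 0% = median of DMSO wells and -100% = zero luminescence signal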
HSP90 inh – inhibitors of HSP90 luciferase refolding in rabbit reticulocyte lysate | luciferase refolding luminescence, 3 h | inhibition, % at 5.6 µM | 290,000 tested, 0.91% active | AID 1789;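 active = inhibition above the screen-wide mean plus 3 SD, computed separately per campaign, cut at about 16% in these data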;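 note: 0% = DMSO wells and 100% = 60 µM geldanamycin wells; inhibitors lower the luminescence because luciferase stays unfolded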
* = called active by the depositor; ? = inconclusive; . = not tested or not shown.

SMILES	HSF1 activator	pCIP destab	NALP1 yeast inh	Hsp70 activator	HSF1 inhib	HSP90 inh
CC1CCN(C(=O)Cn2c3ccccc3c3nc4n(c(=O)c32)CCS4)CC1	20.8	-11.0	9.1	.	3.4	2.2
O=C(CC1C(=O)NCCN1Cc1ccccc1)NCCCOc1cccnc1 (configuration not stated)	-5.2	-3.3	9.2	.	-6.6	-5.6
CCCOC(=O)c1ccc(NC(=O)c2ccc(Br)o2)cc1	11.0	4.3	61.3*	-0.5	20.2	-1.4
CSc1nc2nccc(-c3ccc(Cl)cc3)n2n1	-7.2	-4.1	6.6	-0.3	-5.0	0.4
CCOC(=O)N=Nc1c2ccccc2c2nc3no[nH]c3nc12	-95.1	.	-7.8	-0.5	-95.0*	6.1
COc1ccc(CNC(=O)N2CCc3ccccc3C2)cc1	16.1	-4.5	11.1	.	6.6	-1.8
O=C(Nc1ccccc1Cl)Nc1ccccc1Cl	8.0	-10.7	.	.	10.2	0.7
CCN(C(=O)c1cc2c(=O)[nH]c3ccc(C)cc3c2s1)c1ccc(F)cc1	-82.0	-2.9	27.6	.	-75.5*	-5.0
Cc1ccc(NC(=O)CNC(=O)Cn2cnc3sc(C)c(C)c3c2=O)cc1F	-12.3	-0.1	3.9	.	-4.5	4.0
COCCCNCCOc1ccc(C(C)(C)c2ccccc2)cc1	6.9	6.0	46.2*	-0.2	3.4	0.8
CC(=O)N/N=C/c1ccc(OCCOc2ccc(Br)cc2)cc1	6.5	-8.7	29.0	-0.1	-2.5	0.1
Cc1cc(NC(=O)CSc2c3c(nc4ccccc24)CCC3)no1	72.3*	-11.3	-19.0	-0.5	57.0	-1.1
COc1ccc(C(NC(C)=O)c2cc(Cl)c3cccnc3c2O)cc1OC (configuration not stated)	-18.4	-9.5	-20.9	-0.3	-4.6	1.6
COC(=O)c1sccc1NC(=O)Nc1cccc(F)c1	77.1*	-8.6	9.9	-0.3	32.5	-2.7
CN(C)Cc1c(O)ccc2c1O/C(=C\C=C\c1ccccc1)C2=O	3.4	-8.4	44.1*	.	5.5	10.6
CC1Cc2ccccc2N1C(=O)CSc1ncccc1C(=O)O (configuration not stated)	-81.4	-10.8	15.0	-0.6	-77.6*	-2.4
COc1ccc(C(=O)NC(=S)NCc2cccnc2)cc1Br	9.3	-8.0	-11.8	-0.2	6.3	-1.5
CCOc1ccc(NCc2nnc(SCC(=O)Nc3cc(C)on3)n2-c2ccc(OC)cc2)cc1	-82.6	6.7	7.5	-0.3	-79.6*	0.2
Oc1ccc(-c2csc(Nc3ncccn3)n2)cc1	59.6*	8.5	28.4	0.0	44.4	4.3
Nc1nonc1-n1nnc(C(=O)N/N=C/c2cccc(Cl)c2)c1-c1cccs1	14.3	3.4	21.5	.	-4.7	0.2
CCCCN(c1ccccc1)c1ncnc(N)c1[N+](=O)[O-]	-55.5	-1.5	13.2	-0.1	-52.1*	-0.9
CCOc1ccc(C2C(=O)N(C3CCCCC3)CC(=O)N2CC2CCCO2)cc1OC (configuration not stated)	-3.1	-11.7	-21.7	-0.1	2.1	1.9
Cc1ccc2[nH]cc(CCNC(=O)/C=C/c3ccco3)c2c1	18.8	-5.3	-10.8	.	2.1	1.7
CCc1cc2c(SCC(=O)c3ccc(C)cc3)ncnc2s1	-3.3	-10.8	8.0	-0.6	-3.1	-0.2
Cc1cc(C(=O)COc2ccc3ccc(=O)oc3c2)c(C)n1Cc1cccs1	23.1	0.7	-1.3	0.1	4.8	-1.8
SMILES	HSF1 activator	pCIP destab	NALP1 yeast inh	Hsp70 activator	HSF1 inhib	HSP90 inh
COC(=O)c1cccc(NC(=O)CN2CCN(Cc3ccccc3)CC2)c1	-70.3	-2.3	1.8	-0.5	-62.0*	-2.6
COc1ccccc1OCc1ccc(C(=O)N(C)C)o1	-4.0	-10.1	4.0	-0.3	2.8	0.7
N#CCc1c(C#N)c(N)nc(N2CCN(c3ccc(F)cc3)CC2)c1C#N	27.2	0.5	42.3	-0.1	15.3	-0.3
CCOC(=O)c1cnc2c(-c3ccccc3)cnn2c1N	52.7*	-2.5	-1.6	0.4	30.5	0.2
O=C(COC(=O)c1ccccc1NCCO)NCCC1=CCCCC1	-6.0	.	.	.	-10.6	.
COc1ccccc1N=c1oc2cc(O)ccc2cc1C(N)=O	26.9	-25.1	5.5	0.3	1.2	8.1
C/C(=N\NC(=O)c1ccc2ccccc2c1)c1cccs1	.	-13.2	-1.3	.	.	7.9
CCCn1c(C(C)Nc2nc(-c3ccc(Cl)c([N+](=O)[O-])c3)cs2)nc2cc(Cl)c(N3CCCCC3)cc21 (configuration not stated)	15.7	-2.3	17.1	.	6.2	3.3
CCCC(=O)Nc1ccc(Cl)c(NC(=O)c2ccc([N+](=O)[O-])cc2Cl)c1	-72.6	-2.4	13.5	-0.5	-63.7*	0.1
CC(C)C1Cc2c(C#N)c(N)n(C)c(=S)c2CO1 (configuration not stated)	-62.6	-5.1	9.1	-0.3	-52.5*	1.7
C=CCn1c(=O)c(C(=O)Nc2ccccc2O)c(O)c2ccccc21	26.2	-15.3	4.5	-0.3	14.3	-2.2
CCOC(=O)C1=C(c2ccccc2)NC(SCC(=O)Nc2ccc(C)cc2)=C(C#N)C1c1ccco1 (configuration not stated)	-5.0	9.7	17.7	-0.3	-2.6	-2.0
CCC(N=c1cc(-c2ccc(OC)cc2)oc2ccc(C)cc12)C(=O)O (configuration not stated)	58.7*	6.8	24.5	-0.1	31.7	3.0
CC(=O)c1ccc(N2CCN(C(=O)c3n[nH]c4ccccc34)CC2)cc1	56.0*	-3.3	22.2	-0.1	24.9	-1.8
COC(=O)N/N=C/c1cc(Br)ccc1O	-10.3	-10.2	-5.3	-0.1	-2.3	-0.5
O=C(O)CSc1cc(NS(=O)(=O)c2ccc(Br)cc2)c2ccccc2c1O	114.0*	0.0	-1.9	.	59.4	15.9
CCOc1ccc(NC(=O)N2CCC(c3nc4ccccc4o3)CC2)cc1	-11.2	-0.9	3.8	-0.2	1.3	0.8
c1ccc(Cc2cc(-c3ccccc3)on2)cc1	70.7*	-2.3	-3.5	-0.1	23.5	-0.4
CC(NC(=O)c1sc2ccccc2c1Cl)C1CCCO1 (configuration not stated)	68.8*	-1.6	23.0	-0.1	23.2	-0.8
C/C(Cc1ccccc1)=N\NC(=O)CNC(=O)/C=C\c1ccccc1	22.4	-1.6	-6.8	.	5.5	11.6
O=C(Nc1cc(Cl)ccc1-n1cncn1)c1ccc(Br)o1	-4.2	.	.	.	-2.3	.
O=C(CCl)c1ccc2c(c1)CCN2C(=O)C1CCCCC1	70.6*	-9.6	-12.1	0.1	52.2	-1.2
CC(NC(=O)c1ccc(C(C)(C)C)cc1)C(c1cccs1)N1CCOCC1 (configuration not stated)	69.1*	-8.7	10.3	.	26.0	-0.8
CN(C(=O)c1ccc(Oc2ccc([N+](=O)[O-])cc2)cc1)C1CCCCC1	38.9	-11.2	22.6	.	-0.7	-4.3

Assay outcomes (PubChem)
